Inconclusive results are not listed. The source made the active and inactive calls. Calls follow the shape of the dose curve; as a rule, active = well fitted cell-killing curve with a large enough effect in the repeat runs; inconclusive = weak or mixed curves, or effect the other way; inactive = no such curve, though single readings can be large or run the other way.
Test: qHTS assay to identify small molecule antagonists of the vitamin D receptor (VDR) signaling pathway - cell viability counter screen (AID 743225); also: nearly all actives have a fitted effect of over 50% in size
Settings: VDR-bla HEK293T viability, CellTiter-Glo luminescence, 16 h; series mostly up to 61 µM; viability change, negative = cytotoxic: at the top concentration
From the text: U.S. Tox21 Program National Center for Advancing Translational Sciences [NCATS] NIH Chemical Genomics Center [NCGC] U.S. Environmental Protection Agency [EPA] National Institutes of Environmental Health Sciences [NIEHS] National Toxicology Program [NTP] U.S. Food and Drug Administration [FDA] Tox21 Assay Overview: The vitamin D receptor (VDR), a member of nuclear hormone receptor superfamily, plays a critical role in calcium homeostasis and bone metabolism. It is also involved in cell differentiation and growth, and thrombogenicity. To identify the compounds that inhibit VDR signaling, the VDR-UAS-bla HEK 293T cell line (Invitrogen, Carlsbad, CA, USA) containing a beta-lactamase reporter gene under the control of an upstream activator sequence (UAS) was used to screen the Tox21 10K compound library. The cytotoxicity of the Tox21 compound library against the VDR-bla cell line was tested in parallel by measuring the cell viability using CellTiter-Glo assay (Promega, Madison, WI) in the same wells.
Tox21 Assay Protocol Summary: VDR-bla cells were dispensed at 2,000 cells/5 uL of assay medium per well into black wall/clear-bottom 1536-well plates using a Multidrop Combi (Thermo Fisher Scientific, Waltham, MA) dispenser. After the assay plates were incubated at a 37C and 5% CO2 for 4 h, 23 nL of compounds dissolved in DMSO, positive controls or DMSO only was transferred to the assay plate by a Pintool station (Kalypsys, San Diego, CA), followed by addition of 1 uL of 1-alpha, 25-Dihydroxy Vitamin D3 (3 nM, final concentration in the wells) using a Bioraptr Flying Reagent Dispenser (FRD) workstation (Beckman Coulter, Indianapolis, IN). The plates were incubated at 37C and 5% CO2 for 16 h, and then 1 uL of LiveBLAzerTM B/G FRET substrate was added using a Bioraptr FRD. The plates were incubated at room temperature for 2 h and fluorescence intensity was measured by an Envision plate reader (PerkinElmer, Shelton, CT). For cell viability readout that measures cytotoxicity, 3 ul/well of CellTiter-Glo reagent was added into the assay plates using a Bioraptr FRD. After 30 min incubation at room temperature, the luminescence intensity in the plates was measured using a ViewLux plate reader (PerkinElmer).
% is scaled to controls: 0 for no effect and ±100 for the full control effect.

| Structure (SMILES) | viability change, negative = cytotoxic |
| --- | --- |
| ONc1ccccc1 | 14.7% [at 78.8 µM] (inactive) |
| Cc1c(N)cccc1Cl | 0% (inactive) |
| CCCCOC(=O)C(C)O (stereo not given) | 0.985% (inactive) |
| CC(C)=CCC/C(C)=C/COC=O | 5.23% (inactive) |
| O=C1NC(c2ccccc2)(c2ccccc2)C(=O)N1COP(=O)(O)O | 0.476% (inactive) |
| O=C(O)CNC(=O)CNC(=O)CNC(=O)CSC(=O)c1ccccc1 | -0.0285% (inactive) |
| CC1OCCC1=O (stereo not given) | -18.8% (inactive) |
| O=S(=O)(O)c1ccc2c(N=Nc3ccc(S(=O)(=O)O)c4ccccc34)c(O)c(S(=O)(=O)O)cc2c1 | 6.08% [at 6.95 µM] (inactive) |
| CC(C)C1OCCN1CCOC(=O)NCCCCCCNC(=O)OCCN1CCOC1C(C)C (stereo not given) | 9.23% (inactive) |
| COC(=O)CCCCC(CCSS/C(CCO)=C(\C)N(C=O)Cc1cnc(C)nc1N)SC(C)=O (stereo not given) | 6.38% (inactive) |
| COC(=O)c1cc(Cl)cc(Cl)c1 | -1.8% (inactive) |
| CO/N=C(/C(=O)N[C@@H]1C(=O)N2C(C(=O)[O-])=C(C[n+]3ccn4ncccc43)CS[C@H]12)c1nsc(N)n1 | 1.37% (inactive) |
| COc1cc2c(cc1OC)CN(C(=O)[C@H](C)N[C@@H](CCc1ccccc1)C(=O)O)[C@H](C(=O)O)C2 | -6.07% (inactive) |
| CC(=O)c1cc(C)oc1C | 7.66% [at 78.8 µM] (inactive) |
| CCC(C)OC(C)CC (stereo not given) | 13.8% [at 78.8 µM] (inactive) |
| COc1cc2c(cc1OC)C(=O)C(CC1CCN(Cc3ccccc3)CC1)C2 (stereo not given) | -31.2% (inactive) |
| CC(C)CO | -21.3% [at 78.8 µM] (inactive) |
| N[C@@H](Cc1ccc(O)cc1)C(=O)O | 7.41% [at 6.95 µM] (inactive) |
| Cc1cc(-c2ccccc2)nnc1NCCN1CCOCC1 | -0.916% (inactive) |
| Cc1cccc(Cl)c1 | -5.69% (inactive) |

| Structure (SMILES) | viability change, negative = cytotoxic |
| --- | --- |
| CC(C)C[C@@H]1[C@H](c2ccccc2)OC(=O)N1CCCN1CCCCCC1 | 0.941% (inactive) |
| O=C1c2ccccc2C(=O)c2cc(Cl)ccc21 | -4.02% [at 6.95 µM] (inactive) |
| OC[C@H]1O[C@@H](O[C@@H]2[C@@H](CO)O[C@](O)(CO)[C@H]2O)[C@H](O)[C@@H](O)[C@H]1O | 16.7% (inactive) |
| CC(C)(C)NC[C@H](O)COc1cccc2c1CCCC2=O | -5.31% (inactive) |
| C=CCN1C[C@H](C(=O)N(CCCN(C)C)C(=O)NCC)C[C@@H]2c3cccc4[nH]cc(c34)C[C@H]21 | -1.7% (inactive) |
| CC(=O)OC1CCCCC1C(C)(C)C (stereo not given) | 3.08% (inactive) |
| CN1CCOC(c2ccccc2)c2ccccc2C1 (stereo not given) | 0.259% (inactive) |
| COCCc1ccccn1 | 6.36% (inactive) |
| C=C(C)[C@@H]1CC=C(C)C(=O)C1 | 40.1% (inactive) |
| CCCCCCCCCOC(=O)CCCCC(=O)OCCCCCCC | -1.19% (inactive) |
| OCC1CCC(CO)CC1 (stereo not given) | -5.58% [at 78.8 µM] (inactive) |
| CCCCOC(=O)[C@H](C)O | -6.19% (inactive) |
| Cn1c(=O)c2c(ncn2CCO)n(C)c1=O | -7.06% (inactive) |
| O=C(CCCl)NCCc1ccccc1 | -0.988% (inactive) |
| CC1CC(=O)CC(C)(C)C1 (stereo not given) | 3.13% (inactive) |
| COS(=O)(=O)O | 23.1% (inactive) |
| CN(C)CCN(C)CCO | -15.3% (inactive) |
| c1ccc2cnccc2c1 | 3.55% (inactive) |
| CCCCCCCCCOC(=O)c1ccccc1C(=O)OCCCCCCCCC | 0% (inactive) |
| CCn1cc(C(=O)O)c(=O)c2cnc(N3CCCC3)nc21 | -2.96% [at 6.95 µM] (inactive) |

— PubChem BioAssay (Tox21)
